This is part of a sample that, as a whole, favours compounds with a hit. Of some 83,000 tested, about 20% had one in any assay.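 Each cell line was grown in a 96-well plate and treated with one concentration of compound for 48 hours. Values below 10 were considered active.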 The source made the active and inactive calls.
What was measured:
Assay in all cases: NCI-60 one-dose screen, 48 h (100 = growth as untreated, 0 = no growth, -100 = all killed)
HCT-15 colon = settings: 10 µM unless noted
HT29 colon = settings: 10 µM unless noted
SNB-75 CNS = settings: 10 µM unless noted
SNB-19 CNS = settings: 10 µM unless noted
U251 CNS = settings: 10 µM unless noted
PC-3 prostate = settings: 10 µM unless noted
SK-MEL-5 melanoma = settings: 10 µM unless noted
UACC-62 melanoma = settings: 10 µM unless noted
LOX IMVI melanoma = settings: 10 µM unless noted
SK-MEL-28 melanoma = settings: 10 µM unless noted
SK-MEL-2 melanoma = settings: 10 µM unless noted
EKVX NSCLC = settings: 10 µM unless noted
SN12C renal = settings: 10 µM unless noted
UO-31 renal = settings: 10 µM unless noted
ACHN renal = settings: 10 µM unless noted
CAKI-1 renal = settings: 10 µM
A498 renal = settings: 10 µM unless noted
CCRF-CEM leukemia = settings: 10 µM unless noted
MOLT-4 leukemia = settings: 10 µM unless noted

Measured: growth

O=C(Nc1ccc(-n2ccc3c(NC(=O)c4ccccc4)ncnc32)cc1)Nc1ccc(Cl)c(Cl)c1
active: HCT-15 colon 0.689% | HT29 colon -58.2% | SNB-75 CNS -5.84% | U251 CNS -58.6% | PC-3 prostate -52.3% | SK-MEL-28 melanoma 5.26% | UO-31 renal 9.15% | CCRF-CEM leukemia -10.2%
inactive: SNB-19 CNS 15.6% | SK-MEL-5 melanoma 13.7% | UACC-62 melanoma 48.5% | LOX IMVI melanoma 45.5% | SK-MEL-2 melanoma 11.7% | EKVX NSCLC 27.3% | SN12C renal 15.8% | ACHN renal 27.8% | CAKI-1 renal 30.8% | A498 renal 90.5% | MOLT-4 leukemia 28.7%

O=C(NCCNc1nccc(-c2c(-c3cccc(O)c3)nc3sccn23)n1)Nc1cccc(C(F)(F)F)c1
inactive: HCT-15 colon 84.7% | HT29 colon 38.9% | SNB-75 CNS 66.2% | SNB-19 CNS 89.5% | U251 CNS 81.6% | PC-3 prostate 26.7% | SK-MEL-5 melanoma 53.5% | UACC-62 melanoma 29.4% | LOX IMVI melanoma 64.5% | SK-MEL-28 melanoma 48.8% | SK-MEL-2 melanoma 54.4% | EKVX NSCLC 91.2% | SN12C renal 70.7% | UO-31 renal 75.2% | ACHN renal 85.1% | CAKI-1 renal 90.3% | A498 renal 111% | CCRF-CEM leukemia 23.1% | MOLT-4 leukemia 59.8%

COc1cc(C(=O)C[n+]2ccccc2)ccc1OC(C)=O
inactive: HCT-15 colon 103% | HT29 colon 108% | SNB-75 CNS 87.6% | SNB-19 CNS 98.6% | U251 CNS 98.9% | PC-3 prostate 89.9% | SK-MEL-5 melanoma 98% | UACC-62 melanoma 97.1% | LOX IMVI melanoma 101% | SK-MEL-28 melanoma 107% | SK-MEL-2 melanoma 102% | EKVX NSCLC 100% | SN12C renal 98.1% | UO-31 renal 104% | ACHN renal 105% | CAKI-1 renal 99.3% | A498 renal 78.9% | CCRF-CEM leukemia 95.9% | MOLT-4 leukemia 98.2%

CCOC(=O)c1[nH]c(-c2ccc(Cl)cc2)cc1-c1cccnc1
active: HT29 colon 6.32% | SNB-75 CNS -1.8% | A498 renal -9.26% | CCRF-CEM leukemia 9.2%
inactive: HCT-15 colon 21.8% | SNB-19 CNS 52.9% | U251 CNS 20.8% | PC-3 prostate 14% | SK-MEL-5 melanoma 27.1% | UACC-62 melanoma 38.8% | LOX IMVI melanoma 48.5% | SK-MEL-28 melanoma 47.8% | SK-MEL-2 melanoma 39.5% | EKVX NSCLC 24.3% | SN12C renal 43.6% | UO-31 renal 21% | ACHN renal 35.7% | CAKI-1 renal 28.3% | MOLT-4 leukemia 11.7%

O=C1COc2ccccc2C(=O)N1CCCCN1CCCCC1
inactive: HCT-15 colon 91.3% | HT29 colon 73.6% | SNB-75 CNS 99.5% | SNB-19 CNS 99.4% | U251 CNS 88.9% | PC-3 prostate 57.7% | SK-MEL-5 melanoma 99.1% | UACC-62 melanoma 91.6% | LOX IMVI melanoma 90.7% | SK-MEL-28 melanoma 95.6% | SK-MEL-2 melanoma 95.4% | EKVX NSCLC 98.5% | SN12C renal 99.2% | UO-31 renal 91.7% | ACHN renal 99.2% | CAKI-1 renal 103% | A498 renal 114% | CCRF-CEM leukemia 69.4% | MOLT-4 leukemia 83.2%

O=C(Nc1ccc(-n2cc(-c3ccncc3)c(-c3ccc(O)c(Cl)c3)n2)cc1)Nc1cc(C(F)(F)F)cc(C(F)(F)F)c1
inactive: HCT-15 colon 61.1% | HT29 colon 97.2% | SNB-75 CNS 72.2% | SNB-19 CNS 47.6% | U251 CNS 37.7% | PC-3 prostate 50.4% | SK-MEL-5 melanoma 54% | UACC-62 melanoma 64.1% | LOX IMVI melanoma 51.4% | SK-MEL-28 melanoma 76.8% | SK-MEL-2 melanoma 77.6% | EKVX NSCLC 44.6% | SN12C renal 61.6% | UO-31 renal 59.6% | ACHN renal 65.5% | CAKI-1 renal 46.6% | A498 renal 65.9% | CCRF-CEM leukemia 55.8% | MOLT-4 leukemia 64.3%

COc1ccc(-c2nn(-c3ccc(NC(=O)Nc4ccc(Cl)c(C(F)(F)F)c4)cc3)cc2-c2ccncc2)cc1Cl
active: HCT-15 colon 4.89% | HT29 colon 1.91% | U251 CNS -7.17% | PC-3 prostate 4.33% | SK-MEL-5 melanoma -86.8% | UACC-62 melanoma 0.79% | LOX IMVI melanoma 2.18% | SK-MEL-2 melanoma -43.4% | UO-31 renal 3.92% | ACHN renal 7.51% | CAKI-1 renal -18.8% | A498 renal -5.72% | CCRF-CEM leukemia 6.6% | MOLT-4 leukemia 8.53%
inactive: SNB-75 CNS 32.8% | SNB-19 CNS 30.1% | SK-MEL-28 melanoma 12.2% | EKVX NSCLC 11.1% | SN12C renal 16.5%

CCCCCCCCCCCCCCCC(=O)NS(=O)(=O)OC[C@H]1O[C@@H](n2cnc3c(N)ncnc32)[C@H](O)[C@@H]1O
active: HCT-15 colon -8.55% | HT29 colon -17.1% | SNB-75 CNS -41.6% | SNB-19 CNS -53.7% | U251 CNS -87.5% | PC-3 prostate -52.4% | SK-MEL-5 melanoma -88.8% | UACC-62 melanoma -48.9% | LOX IMVI melanoma -64.8% | SK-MEL-28 melanoma -59.7% | SK-MEL-2 melanoma -24.7% | EKVX NSCLC -8.18% | SN12C renal -12.9% | UO-31 renal -69.8% | ACHN renal -18.6% | CAKI-1 renal -61.4% | A498 renal -95.6% | CCRF-CEM leukemia 5.11% | MOLT-4 leukemia -4.18%

OC[C@@H](O)C(O[C@@H]1O[C@H](CO)[C@H](O)[C@H](O)[C@H]1O)[C@H](O)[C@@H](O)CO (some centres undefined)
inactive: HCT-15 colon 98.2% | HT29 colon 103% | SNB-75 CNS 98.6% | SNB-19 CNS 107% | U251 CNS 97.6% | PC-3 prostate 86.6% | SK-MEL-5 melanoma 106% | UACC-62 melanoma 99.1% | LOX IMVI melanoma 98.8% | SK-MEL-28 melanoma 110% | SK-MEL-2 melanoma 106% | EKVX NSCLC 95.4% | SN12C renal 101% | UO-31 renal 75.5% | ACHN renal 94.4% | CAKI-1 renal 92.9% | A498 renal 111% | CCRF-CEM leukemia 106% | MOLT-4 leukemia 106%

CN(C)CCS(=O)(=O)Nc1cc(-c2ccc3ncnc(Nc4ccc(F)c(Cl)c4)c3c2)cnc1Cl
inactive: SNB-19 CNS 41.6% | SN12C renal 22.6% | ACHN renal 20.2%
active: HCT-15 colon -2.7% | HT29 colon 2.45% | SNB-75 CNS 9.33% | U251 CNS -40.6% | PC-3 prostate 6.17% | SK-MEL-5 melanoma -71.9% | UACC-62 melanoma -2.94% | LOX IMVI melanoma -58.5% | SK-MEL-28 melanoma -31.6% | SK-MEL-2 melanoma -53.4% | EKVX NSCLC -9.17% | UO-31 renal -61.2% | CAKI-1 renal -30.6% | A498 renal -78% | CCRF-CEM leukemia 0.907% | MOLT-4 leukemia -36.7%

CN(C)c1ccc(/C=c2\s/c(=C\C(=O)C(C)(C)C)[nH]c2=O)cc1
inactive: HCT-15 colon 95.5% | HT29 colon 91% | SNB-75 CNS 94.3% | SNB-19 CNS 97.5% | U251 CNS 94.1% | PC-3 prostate 85.2% | SK-MEL-5 melanoma 101% | UACC-62 melanoma 95.3% | LOX IMVI melanoma 87.1% | SK-MEL-28 melanoma 104% | SK-MEL-2 melanoma 102% | EKVX NSCLC 93.9% | SN12C renal 99% | UO-31 renal 92.5% | ACHN renal 100% | CAKI-1 renal 97.8% | A498 renal 105% | CCRF-CEM leukemia 101% | MOLT-4 leukemia 133%

C[C@]12O[C@H]1[C@H](O)c1c(cc(O)c3c1C(=O)c1cccc(O)c1-3)C2=O
inactive: HCT-15 colon 103% | HT29 colon 92.9% | SNB-75 CNS 86.3% | SNB-19 CNS 104% | U251 CNS 97.6% | PC-3 prostate 87.3% | SK-MEL-5 melanoma 97.7% | UACC-62 melanoma 88.2% | LOX IMVI melanoma 87.8% | SK-MEL-28 melanoma 107% | SK-MEL-2 melanoma 99.3% | EKVX NSCLC 97.8% | SN12C renal 88.8% | UO-31 renal 91.1% | ACHN renal 99.3% | CAKI-1 renal 99.9% | A498 renal 86.4% | CCRF-CEM leukemia 92% | MOLT-4 leukemia 86.6%

O=[N+]([O-])c1cccc(C2c3ccccc3Oc3ccccc32)c1
inactive: HCT-15 colon 71.1% | HT29 colon 85.1% | SNB-75 CNS 94.4% | SNB-19 CNS 97.1% | U251 CNS 94.7% | PC-3 prostate 84.2% | SK-MEL-5 melanoma 99.4% | UACC-62 melanoma 86.1% | LOX IMVI melanoma 85.8% | SK-MEL-28 melanoma 107% | SK-MEL-2 melanoma 107% | EKVX NSCLC 93.9% | SN12C renal 99.9% | UO-31 renal 70.7% | ACHN renal 89.1% | CAKI-1 renal 72.4% | A498 renal 94.1% | CCRF-CEM leukemia 88.6% | MOLT-4 leukemia 79.6%

CN(CCNCc1ccccn1)CCNCc1ccccn1
inactive: SNB-75 CNS 12.9% | SNB-19 CNS 44.7% | U251 CNS 11% | SK-MEL-28 melanoma 10.7% | EKVX NSCLC 23.8% | SN12C renal 27.9% | CCRF-CEM leukemia 10.7%
active: HCT-15 colon 9.87% | HT29 colon 7.47% | PC-3 prostate 5.04% | SK-MEL-5 melanoma -31.7% | UACC-62 melanoma 4.5% | LOX IMVI melanoma 9.32% | SK-MEL-2 melanoma -2.1% | UO-31 renal -11.8% | ACHN renal 0.79% | CAKI-1 renal -42% | A498 renal -91.9% | MOLT-4 leukemia 1.98%

O=[N+]([O-])c1cccc(C(c2ccccc2)c2ccccc2)c1
inactive: HCT-15 colon 95.3% | HT29 colon 79.8% | SNB-75 CNS 86.4% | SNB-19 CNS 97.3% | U251 CNS 90.9% | PC-3 prostate 70.4% | SK-MEL-5 melanoma 101% | UACC-62 melanoma 86.7% | LOX IMVI melanoma 87.3% | SK-MEL-28 melanoma 107% | SK-MEL-2 melanoma 97.8% | EKVX NSCLC 79.1% | SN12C renal 98% | UO-31 renal 75.7% | ACHN renal 85.9% | CAKI-1 renal 56.8% | A498 renal 91% | CCRF-CEM leukemia 87.2% | MOLT-4 leukemia 83.3%

Cc1ccc2nc(-c3ccc(-n4on4-c4ccc(/C=C/c5ccc(-n6on6-c6ccc(-c7nc8ccc(C)cc8s7)cc6)cc5S(=O)(=O)O)c(S(=O)(=O)O)c4)cc3)sc2c1
inactive: HCT-15 colon 109% | HT29 colon 113% | SNB-75 CNS 107% | SNB-19 CNS 117% | U251 CNS 115% | PC-3 prostate 98% | SK-MEL-5 melanoma 107% | UACC-62 melanoma 105% | LOX IMVI melanoma 97% | SK-MEL-28 melanoma 107% | SK-MEL-2 melanoma 112% | EKVX NSCLC 112% | SN12C renal 105% | UO-31 renal 90.4% | ACHN renal 105% | CAKI-1 renal 106% | A498 renal 112% | CCRF-CEM leukemia 100% | MOLT-4 leukemia 93.9%
